Assay outcomes deposited in PubChem by several laboratories.
Shown are actives, neighbours in structure and some others; about 9.7% of the full set was active somewhere.
Autofluor 339: intrinsic fluorescence of library compounds, ex339/em460 – biochemical, MLSMR library, data from DPM-DC assay, artefact control, profiling panel; compound autofluorescence, ex339/em460 nm, NADH buffer; hits give high values; 1 = no-compound wells, NADH background; fluorescence fold increase at 10 µM; actives 5.5% (n = 65,000); AID 709;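 active = at 10 µM, mean starting fluorescence two-fold or more over control wells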;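 note: signal is the first read of a kinetic run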
WNV NS2B-NS3 inh: WNV NS2B-NS3 proteinase inhibition; actives 0.18% (n = 65,000); WNV NS2B-NS3 protease, fluorogenic substrate Ex360/Em465; hits give low values; P06935; AID 577; z-score (no concentration beside the values); in the data active = z-score below about -3
M1 ag: activates the M1 muscarinic receptor. CHO-M1 cells, Fluo-4 calcium fluorescence, agonist mode; hits give high values. B-score at 10 µM. actives 3% (n = 64,000). AID 626;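 active = fluorescence rise, raw or as B-score row- and column-corrected plate score, outside the 99.7% band of its plate's samples, either direction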
M1 antag: M1 muscarinic receptor (rat) antagonism | actives 3.4% (n = 64,000) | P08482 | B-score at 10 µM | AID 628 | CHO-M1 cells, Fluo-4 calcium, ACh EC80 antagonist mode; hits give low values;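 active = calcium fluorescence response, raw or row-and-column corrected B-score, differing from the plate sample mean either way at a set confidence level, mostly lower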
BAP1 block: inhibitors of human BAP1 deubiquitinase | calls only at 20 µM | AID 436 | actives 0.48% (n = 72,000) | recombinant BAP1, Ub-AMC hydrolysis fluorescence kinetic; hits give low values | Q92560;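 active = activity remaining at or below 50% of control, provided the compound also passes the data quality filters; inactive = the rest, including low values that fail the filters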;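 note: 100% = DMSO wells rate and 0% = substrate alone blank rate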
Abs 340nm: absorbance at 340 nm | compound absorbance at 340 nm, fold over control | fold change at 10 µM | 65,000 tested, under 10 active;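 active = at 10 µM dose, initial 340 nm absorbance at least 2 fold that of control wells; inactive = change under 2 fold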;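 note: initial absorbance extrapolated from kinetic A340 decline of NADH oxidation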
An asterisk follows results filed as active; i = inactive; . = no result shown; + = active, no number.

SMILES	Autofluor 339	WNV NS2B-NS3 inh	M1 ag	M1 antag	BAP1 block	Abs 340nm
O=C1CC(N2CCN(c3ccccc3Cl)CC2)C(=O)N1c1ccc(F)cc1 (stereo not given)	1.14	1.66	0.53	0.00107	i	1.01
COc1ccc2c(C)c(Cl)c(=O)oc2c1	2.2*	0.53	0.44	-0.148	i	1.14
N#Cc1c(-c2ccco2)cc(-c2ccccn2)nc1N	3.73*	1.75	.	.	i	1.08
CCC(C)NC(=O)CSc1nc2ccc(N3CCOCC3)cc2c(=O)n1CCc1ccccc1 (stereo not given)	2.29*	0.08	0.0554	-0.171	i	0.99
Cc1ccc(NC(=O)c2cc(N3CCOCC3)nc3ccccc23)cc1	1.55	-0.79	-0.312	-0.0506	i	1.03
CCOC(=O)C(C)Sc1nc(-c2ccco2)cc(C(F)(F)F)c1C#N (stereo not given)	2.82*	0.29	1.22	0.576	i	1.09
CC1CCN(S(=O)(=O)c2ccc(NC(=O)CN3CCN(c4ccccc4)CC3)cc2)CC1	1.09	-0.61	-0.76	-0.827	i	1.04
COC(=O)CSc1nc(C)c(C(C)=O)cc1C#N	1.06	-0.8	0.651	0.369	i	0.98
COc1ccc(OC)c(C=Cc2[nH]c(=O)[nH]c(=O)c2[N+](=O)[O-])c1	.	.	.	.	i	.
CNc1nc2sc3c(c2c(=O)n1C)CC(C)(C)SC3	2.18*	-7.01*	0.0371	-3.67	i	1.02
COc1ccc(-c2cc(C(F)(F)F)nc(SCCC(=O)N3CCOCC3)n2)cc1	2*	-0.62	-0.672	1.52	.	1.01
Cc1oc2ccccc2c1-c1cn2c(n1)SCC2	3.63*	-0.23	1.31	-8.04e-06	i	1.06
COCC(C)NC(=O)c1ccccc1OC(C)=O (stereo not given)	2.03*	-0.25	-0.756	-0.334	i	1.01
Brc1ccc(C=NC2C3CC4CC(C3)CC2C4)cc1 (stereo not given)	.	.	.	.	i	.
CCOC(=O)Cn1c(=O)c2c(nc(Br)n2Cc2ccccc2)n(C)c1=O	1.08	-0.39	-0.187	0.377	i	0.99
Cc1cc(C)c2c(N)c(S(=O)(=O)c3ccccc3)sc2n1	1.35	-0.7	0.829	0.00419	i	1.11
Cc1nc(N)c(C#N)c(-c2ccccc2)c1C	1.28	-0.22	0.4	-0.0427	i	1.09
CCOC(=O)c1[nH]c2ccc(OC)cc2c1N=CN(C)C	2.83*	0.36	-0.384	-0.675	i	1.07
COc1ccccc1OCc1nc(C#N)c(N2CC(C)CC(C)C2)o1 (stereo not given)	1.01	1.84	0.0378	-0.242	i	1.07
CC1=C(C(=O)OC(C)C)C(c2ccc(O)cc2)C2=C(CCCC2=O)N1 (stereo not given)	.	.	.	.	i	.
CCCCS(=O)(=O)c1sc2nc(C)cc(C)c2c1N	2.05*	1.67	-0.777	-0.263	i	1.13
CC1=CC(C)(C)Nc2ccc(OC(=O)C(C)(C)C)cc21	.	.	.	.	i	.
Cc1c(C(=O)NCC2CCCO2)oc2ccc3c(c12)C(=O)CC(C)(C)O3 (stereo not given)	2.99*	-1.18	0.276	1.05	.	1.03
CCCOc1ccc(C2Oc3ccccc3C3CC(c4ccccc4)=NN32)cc1 (stereo not given)	.	.	.	.	i	.
CC(C)C1Nc2ccc(S(N)(=O)=O)cc2C2C=CCC21 (stereo not given)	1.13	1.5	2.13*	-0.0391	i	1.03
SMILES	Autofluor 339	WNV NS2B-NS3 inh	M1 ag	M1 antag	BAP1 block	Abs 340nm
Cc1oc2ccc(NS(=O)(=O)c3cccc([N+](=O)[O-])c3)cc2c1C(=O)OC(C)C	.	.	.	.	i	.
Cc1nn2c(-c3ccccc3)nnc2c2ccccc12	1.32	-0.82	0.343	2.05*	i	1.07
COc1ccc(CC(=O)Nc2ccc(-c3noc(-c4cc(OC)c(OC)c(OC)c4)n3)cc2)cc1	1.25	-0.77	0.0526	0.969	i	1.04
Cc1cc(=O)cc(C)n1-c1ccc2c(c1)nc(C)n2-c1ccccc1	1.09	-0.07	0.489	2.23*	.	1.02
Nc1c(C(=O)NCCN2CCOCC2)c2nc3ccccc3nc2n1CCc1ccccc1F	3.91*	1.35	0.222	0.212	.	1.01
COC(=O)c1cn(CC(=O)NCc2ccco2)c2ccccc12	1.16	-0.85	-2.14	-0.316	i	1.02
CCOC(=O)c1cc2c(=O)n3ccccc3nc2n(CCOC)c1=NC(=O)C(C)(C)C	2.3*	0.55	.	.	.	1.06
CCOC(=O)c1cnc2c(C(=O)OC)cccc2c1NCc1ccco1	3.39*	0.62	-0.925	-1.29	i	1.12
CCCC(=O)c1ccc(N2CCN(C(=O)c3ccc(Br)cc3)CC2)c(F)c1	1.07	0.98	0.0378	0.595	.	1.02
Cc1ccc2sc(-c3ccc(NC(=O)COc4ccccc4)cc3)nc2c1	.	.	.	.	i	.
